Molecules are shown by their SMILES. Screen size: about 39,000 compounds; about 500 (1.3%) were called active. This excerpt belongs to a sample that is enriched for actives.

This assay relates to S. aureus RN4220. Description: growth inhibition call (relative growth <= 0.2). To be noted: 50 µM.
In the case of `Cc1ccccc1S(=O)(=O)N1[C@@H]2Cn3c(cccc3=O)[C@H]1[C@@H](C(=O)N1CCOCC1)[C@@H]2CO`, the growth inhibition call is “inactive”.

Turning to `COc1ccc(CN(C)C[C@@H]2Oc3ccc(NC(=O)Nc4ccc(C(F)(F)F)cc4)cc3CC(=O)N([C@H](C)CO)C[C@@H]2C)cc1`, the growth inhibition call was “inactive”.

As for `C[C@H]1CN([C@@H](C)CO)C(=O)c2cccc(NS(C)(=O)=O)c2O[C@@H]1CN(C)C(=O)Nc1ccc2c(c1)OCO2`, the growth inhibition call was “inactive”.

In the case of `C[C@H]1CCCCO[C@H](CN(C)C(=O)Nc2ccc(C(F)(F)F)cc2)[C@@H](C)CN([C@@H](C)CO)C(=O)c2cc(NS(=O)(=O)c3cn(C)cn3)ccc2O1`, the growth inhibition call is “inactive”.

Regarding `C=CC[C@@H](CC(=O)N[C@H](CO)Cc1ccccc1)C(=O)N[C@H](C)COC(=O)[C@@H](CC=C)CC(=O)OC(C)(C)C`, the growth inhibition call is “inactive”.

`C[C@@H]1CN([C@@H](C)CO)C(=O)c2cc(NS(=O)(=O)c3cn(C)cn3)ccc2O[C@@H](C)CCCCO[C@@H]1CN(C)C(=O)Nc1ccc(C(F)(F)F)cc1`: the growth inhibition call was “active”.

As to `CC1(C)S[C@@H]2[C@H](NC(=O)[C@H](N)c3ccc(O)cc3)C(=O)N2[C@H]1C(=O)O`, the growth inhibition call was “active”.

Take `Nc1nnc(-c2ccc([N+](=O)[O-])o2)o1`: the growth inhibition call was “active”.

On to `O=C1O[C@H](c2ccccc2)[C@H](c2ccccc2)N2[C@H]1[C@@H](C(=O)N1CCCCCCC1)[C@]1(C(=O)Nc3ccc(C#CC4=CCCCC4)cc31)[C@H]2c1ccc(O)cc1`, for which the growth inhibition call was “inactive”.

Take `Cc1noc(C)c1NC(=O)N(C)C[C@@H]1OCCCC[C@@H](C)Oc2ccc(NC(=O)c3ccccc3)cc2C(=O)N([C@H](C)CO)C[C@@H]1C`: the growth inhibition call is “inactive”.

As to `C[C@@H]1CN([C@@H](C)CO)S(=O)(=O)c2ccc(C#Cc3ccccc3)cc2O[C@@H]1CN(C)C(=O)CN(C)C`, the growth inhibition call is “active”.

On to `C[C@@H]1CN([C@H](C)CO)C(=O)c2cccc(NC(=O)Nc3cccc4ccccc34)c2O[C@@H]1CN(C)C(=O)Nc1cccc2ccccc12`, for which the growth inhibition call was “inactive”.

Turning to `OCc1cn(-c2ccccc2)nn1`, the growth inhibition call was “inactive”.

Take `O=c1c(O)nnc2n1CCN2c1ccccc1`: the growth inhibition call was “inactive”.

Take `OC[C@@H]1CCCN1`: the growth inhibition call was “inactive”.

For `CC(=O)OCC1=C(C(=O)[O-])N2C(=O)C(NC(=O)CSc3ccncc3)C2SC1.[Na+]` (stereo not drawn), the growth inhibition call is “active”.

As to `COc1ccc(NC(=O)N(C)C[C@@H]2OCCCC[C@@H](C)Oc3ccc(NS(=O)(=O)c4ccccc4)cc3C(=O)N([C@@H](C)CO)C[C@@H]2C)cc1`, the growth inhibition call is “inactive”.

Take `Nc1ccc(/C=C/C(=O)NCc2cc3cc(-c4ccc(C(=O)N5CCC(F)(F)CC5)cc4)cc(-c4ccc(F)cc4)c3o2)cn1`: the growth inhibition call was “inactive”.

In the case of `COc1ccc(NC(=O)Nc2ccc3c(c2)CC(=O)N([C@@H](C)CO)C[C@H](C)[C@H](CN(C)S(=O)(=O)c2c(C)noc2C)O3)cc1`, the growth inhibition call is “inactive”.

As to `CSc1ccc2c(c1)N(CCC1CCCCN1C)c1ccccc1S2.Cl` (stereo not drawn), the growth inhibition call was “inactive”.

Regarding `C[C@@H]1CN([C@H](C)CO)C(=O)c2cc(NC(=O)Nc3ccc(C(F)(F)F)cc3)ccc2O[C@@H](C)CCCCO[C@H]1CN(C)C(=O)C1CCCCC1`, the growth inhibition call was “inactive”.

With `Cc1ccc(C(C)C)cc2c(C)ccc1-2`, the growth inhibition call is “inactive”.

Regarding `C[C@H](CO)N1C[C@H](C)[C@@H](CN(C)Cc2ccc(Oc3ccccc3)cc2)Oc2c(NC(=O)C3CCCCC3)cccc2C1=O`, the growth inhibition call is “inactive”.

With `C[C@@H]1CCCCO[C@H](CN(C)C(=O)Nc2ccc(C(F)(F)F)cc2)[C@H](C)CN([C@@H](C)CO)C(=O)c2cc(NS(=O)(=O)c3cn(C)cn3)ccc2O1`, the growth inhibition call is “inactive”.

`C#CCN([C@H](/C=C/C1CC1)[C@@H](O)Cc1ccccc1)[C@@H](Cc1ccc(-n2cc(C(=O)NO)nn2)cc1)C(=O)OC`: the growth inhibition call was “inactive”.

For the compound `Cc1noc(C)c1NC(=O)N(C)C[C@@H]1OCCCC[C@H](C)Oc2ccc(NC(=O)Nc3ccccc3)cc2C(=O)N([C@@H](C)CO)C[C@@H]1C`, the growth inhibition call was “inactive”.

With `COc1ccccc1[C@@H](NC(=O)C1CCN(CCOc2ccc(Cl)cc2Cl)CC1)c1ccccn1`, the growth inhibition call is “inactive”.

As for `CC(=O)OC[C@H]1O[C@@](COC(C)=O)(O[C@H]2O[C@H](COC(C)=O)[C@@H](OC(C)=O)[C@H](OC(C)=O)[C@H]2OC(C)=O)[C@@H](OC(C)=O)[C@@H]1OC(C)=O`, the growth inhibition call is “inactive”.

As for `C[C@@H]1CN([C@H](C)CO)C(=O)c2cccc(NC(=O)c3ccc(-c4nccs4)cc3)c2O[C@@H]1CN(C)C(=O)Nc1ccc2c(c1)OCO2`, the growth inhibition call was “inactive”.

On to `C[C@H](CO)N1C[C@H](C)[C@H](CN(C)C(=O)Nc2ccc(C(F)(F)F)cc2)Oc2c(NC(=O)Nc3ccc(F)cc3)cccc2C1=O`, for which the growth inhibition call is “inactive”.

With `C[C@H]1CN([C@@H](C)CO)C(=O)c2cccc(NC(=O)Nc3ccc(C(F)(F)F)cc3)c2O[C@H]1CN(C)C(=O)Nc1ccc2c(c1)OCO2`, the growth inhibition call is “active”.

In the case of `C[C@@H]1CN([C@H](C)CO)C(=O)c2cc(NC(=O)Nc3ccc(C(F)(F)F)cc3)ccc2O[C@@H]1CN(C)Cc1ccc(C(F)(F)F)cc1`, the growth inhibition call was “inactive”.

Take `CC(C)(Sc1ccc(CCN(CCCCC2CCCCC2)C(=O)NC2CCCCC2)cc1)C(=O)O`: the growth inhibition call was “active”.

Regarding `C[C@@H]1CN([C@@H](C)CO)C(=O)c2cc(NC(=O)NC3CCCCC3)ccc2O[C@@H](C)CCCCO[C@H]1CN(C)S(=O)(=O)c1ccc(F)cc1`, the growth inhibition call is “inactive”.

For `C[C@H](CO)N1C[C@H](C)[C@H](CN(C)C(=O)Nc2ccc(C(F)(F)F)cc2)Oc2c(NC(=O)NC3CCCCC3)cccc2C1=O`, the growth inhibition call was “active”.

In the case of `C[C@@H]1CCCCO[C@H](CN(C)S(=O)(=O)c2cn(C)cn2)[C@H](C)CN([C@H](C)CO)C(=O)c2cc(NS(=O)(=O)c3ccccc3)ccc2O1`, the growth inhibition call was “inactive”.

As to `C[C@@H]1CN([C@@H](C)CO)C(=O)c2cc(NC(=O)C3CCCCC3)ccc2O[C@@H](C)CCCCO[C@H]1CN(C)Cc1ccc(C(F)(F)F)cc1`, the growth inhibition call was “inactive”.

As for `C[C@H](CO)N1C[C@H](C)[C@H](CN(C)C(=O)Nc2ccc(C(F)(F)F)cc2)Oc2c(NS(C)(=O)=O)cccc2C1=O`, the growth inhibition call is “inactive”.

`C[C@@H]1CCCCO[C@@H](CN(C)C(=O)c2ccccc2)[C@@H](C)CN([C@@H](C)CO)C(=O)c2cc(NC(=O)Nc3ccc(C(F)(F)F)cc3)ccc2O1`: the growth inhibition call was “inactive”.

Regarding `Cc1onc(-c2ccccc2)c1CN`, the growth inhibition call was “inactive”.

Turning to `COc1ccc(CN2C[C@H](C)[C@@H](OC)CN(C)C(=O)c3ccc(NC(=O)c4nc5ccccc5s4)cc3OC[C@H]2C)cc1`, the growth inhibition call was “inactive”.

Take `CCCC#Cc1cnc2c(c1)C(=O)N([C@@H](C)CO)C[C@H](C)[C@@H](CN(C)S(=O)(=O)c1cn(C)cn1)O2`: the growth inhibition call was “inactive”.

In the case of `CC(=O)N1[C@H](CNC(=O)CN2CCOCC2)[C@H](c2ccccc2)[C@@H]1CO`, the growth inhibition call is “inactive”.

For `CC1(C)SC2C(NC(=O)C(C(=O)[O-])c3ccsc3)C(=O)N2C1C(=O)[O-].[Na+].[Na+]` (stereo not drawn), the growth inhibition call was “inactive”.

Take `Cc1ccc(S(=O)(=O)Nc2ccc3c(c2)CC(=O)N([C@@H](C)CO)C[C@@H](C)[C@@H](CN(C)C(=O)Nc2ccc(C(F)(F)F)cc2)O3)cc1`: the growth inhibition call is “inactive”.

Turning to `C=CCc1ccc(O)c(OC)c1`, the growth inhibition call is “active”.

`CC1CC2C3CCC4=CC(=O)C=CC4(C)C3(Cl)C(O)CC2(C)C1(OC(=O)c1ccco1)C(=O)CCl` (stereo not drawn): the growth inhibition call is “inactive”.

For `C[C@H](CO)N1C[C@H](C)[C@@H](CN(C)C(=O)Nc2ccc(C(F)(F)F)cc2)Oc2c(NS(C)(=O)=O)cccc2C1=O`, the growth inhibition call is “inactive”.

Consider `NC(=O)N1C(=O)[C@H]2[C@H](C1=O)[C@H]1C=C(CCCO)[C@@H]2[C@H](c2cccs2)N1Cc1cc2c(cc1Br)OCO2`, for which the growth inhibition call was “inactive”.

As for `C[C@@H]1CCCCO[C@H](CN(C)CC2CC2)[C@H](C)CN([C@H](C)CO)C(=O)c2cc(NC(=O)Nc3ccc(C(F)(F)F)cc3)ccc2O1`, the growth inhibition call is “active”.

Turning to `O=C(C[C@H]1CC[C@H]2[C@@H](COC[C@H](O)CN2C(=O)Nc2cccc(Cl)c2)O1)NCCCN1CCOCC1`, the growth inhibition call is “inactive”.

For `C[C@@H]1CN([C@H](C)CO)C(=O)c2cc(C#Cc3ccccc3F)cnc2O[C@H]1CN(C)C(=O)C1CCOCC1`, the growth inhibition call was “inactive”.

On to `CC(C)NC(=O)N(C)C[C@@H]1Oc2ccc(NS(=O)(=O)c3cccs3)cc2CC(=O)N([C@@H](C)CO)C[C@@H]1C`, for which the growth inhibition call is “inactive”.

Regarding `COc1ccc2c3c([nH]c2c1)[C@@H](CO)N(Cc1ccc(cc1)Cl)C[C@]13CN(CCc2ccccc2)C1`, the growth inhibition call was “active”.

With `COc1ccc(O)cc1`, the growth inhibition call was “inactive”.

Regarding `CC(=O)NC[C@H]1CN(c2ccc(N3CCN(C(=O)CO)CC3)c(F)c2)C(=O)O1`, the growth inhibition call is “active”.

`COc1ccccc1NC(=O)N(C)C[C@H]1Oc2ncc(C#CCN(C)C)cc2C(=O)N([C@@H](C)CO)C[C@@H]1C`: the growth inhibition call was “inactive”.

For the compound `COc1cc(NC(=O)CCN2CCC(OC(=O)Nc3ccccc3-c3ccccc3)CC2)c(Cl)cc1CNC[C@H](O)c1ccc(O)c2nc(O)ccc12`, the growth inhibition call was “inactive”.

Consider `O=C1O[C@H](c2ccccc2)[C@H](c2ccccc2)N2[C@H]1[C@@H](C(=O)O)[C@]1(C(=O)Nc3ccc(Cl)cc31)[C@H]2c1ccc(F)cc1`, for which the growth inhibition call was “active”.

In the case of `COC(=O)c1cc(=O)nc2n1[C@H]1O[C@H](CO)[C@H](O)[C@H]1O2`, the growth inhibition call is “inactive”.

Take `C[C@H]1CCCCO[C@H](CN(C)CC2CC2)[C@@H](C)CN([C@@H](C)CO)C(=O)c2cc(NC(=O)Nc3ccc(C(F)(F)F)cc3)ccc2O1`: the growth inhibition call was “inactive”.

Consider `O=C(NOC[C@H](O)CO)c1cc(Br)c(F)c(F)c1Nc1ccc(I)cc1F`, for which the growth inhibition call is “inactive”.

Regarding `C[C@H]1CCCCO[C@H](CN(C)C(=O)Nc2ccc(F)cc2)[C@@H](C)CN([C@@H](C)CO)C(=O)c2cc(NC(=O)Nc3cccc4ccccc34)ccc2O1`, the growth inhibition call was “inactive”.

Take `C[C@@H]1CN([C@H](C)CO)C(=O)c2ccccc2-c2ccccc2CO[C@@H]1CN(C)Cc1ccccc1C(F)(F)F`: the growth inhibition call was “inactive”.

Regarding `COc1cc(C2c3cc4c(cc3C(OC3OC5COC(C)OC5C(O)C3O)C3COC(=O)C23)OCO4)cc(OC)c1O` (stereo not drawn), the growth inhibition call is “inactive”.

With `COc1ccc([Si](C)(C)[C@H]2[C@H](CC(=O)N3CCC[C@H]3CO)O[C@@]3(C(=O)N(Cc4ccc(N5CCCCC5=O)cc4)c4ccccc43)[C@@H]2C)cc1`, the growth inhibition call is “inactive”.

Take `Oc1ccc(C2(c3ccccc3F)CCC(F)(F)CC2)cc1`: the growth inhibition call is “active”.

`C[C@@H]1CN([C@@H](C)CO)C(=O)Cc2cc(NC(=O)c3ccncc3)ccc2O[C@H]1CN(C)S(=O)(=O)c1ccc(Cl)cc1`: the growth inhibition call was “inactive”.

`COCCOC(=O)N1C(=O)[C@@]2(c3cc(C#Cc4ccc(OC)cc4)ccc31)[C@H](C(=O)N1CCN(c3ncccn3)CC1)[C@H]1C(=O)O[C@H](c3ccccc3)[C@H](c3ccccc3)N1[C@@H]2c1ccc(OCCO)cc1`: the growth inhibition call was “inactive”.

For `O=C1C=C(O)C(=O)c2ccccc21`, the growth inhibition call was “inactive”.

As to `COC(=O)c1c(-c2c(Cl)cccc2Cl)noc1-c1cnn(-c2cccc(Cl)c2)c1C(F)(F)F`, the growth inhibition call was “inactive”.

`CCCC1CC(C(=O)NC(C(C)Cl)C2OC(SC)C(O)C(O)C2O)N(C)C1.Cl` (stereo not drawn): the growth inhibition call is “active”.

Regarding `CC1CCC2(C)C(C=O)=CCCC2C1(C)CC1OC(O)C(=O)C12CO2` (stereo not drawn), the growth inhibition call is “active”.

`NCCCC[C@@H](N)C(=O)N[C@@H](Cc1c[nH]c2ccccc12)C(=O)N[C@@H](CCCCN)C(=O)O`: the growth inhibition call was “inactive”.

Turning to `O=C(CCCCCNC(=O)OCc1ccc(CO[C@H]2C[C@@H](C3CCCCC3)C=C(C(=O)N3CCN(Cc4ccc5c(c4)OCO5)CC3)O2)cc1)NO`, the growth inhibition call is “inactive”.

The values are drawn from the antibiotic and cytotoxicity screens of Wong et al. (2023).
